TDP1 cell noCPT: qHTS for Inhibitors of human tyrosyl-DNA phosphodiesterase 1 (TDP1): qHTS in cells in absence of CPT; DT40 Tdp1-/- hTDP1 cells, no CPT, ATP luminescence, 48 h; Potency, µM (titrated, usually from 46.2 µM), actives largely listed as inhibitors; 420,000 compounds, 15% hits; AID 686978, 2013; also: nearly all actives have a fitted effect of over 55% in size
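No-CPT arm: Tdp1-/-;hTDP1 DT40 cells (400/well) plus compounds, incubated ≥48 hr at 37 °C. Readout CellTiter-Glo luminescence.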
Gal4-VP16 FLuc: inhibits Gal4-VP16 luciferase reporter, ROR gamma counter-screen; 310,000 compounds, 3.5% hits; Potency, µM (top dose mostly 53.6 µM), actives largely listed as inhibitors; Drosophila S2 Gal4-VP16 UAS-luciferase, luminescence, 20 h;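 also: Gal4-VP16 expression switched on by copper sulfate through the metallothionein promoter; nearly all actives have a fitted effect of over 50% in size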
LDHA block: LDHA (human) enzyme inhibition | 480,000 compounds, 0.15% hits | activity change, % (values are at about 110 or 230 µM) | P00338 | AID 1347041 | purified LDHA, NADH/diaphorase-resazurin fluorescence; hits give low values; in the data active = activity change below about -30%; inconclusive = mostly about -25% to -30%
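Resorufin fluorescence (ex540/em590), read at 0 and 20 min after diaphorase/resazurin addition, reports the NADH left after a 5 min room-temperature reaction of 2 nM human LDH5 with 0.06 mM NADH and 0.2 mM pyruvate.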
TDP1 cell CPT: growth inhibition of DT40 Tdp1-/-;hTDP1 cells with camptothecin (screen for TDP1 inhibitors) | chicken DT40 Tdp1-/-;hTDP1 cells + 20 nM CPT, ATP luminescence, 48 h | Potency, µM (top dose mostly 46.2 µM), most hits filed as inhibitors | 420,000 compounds, 12% hits | AID 686979; also: nearly all actives have a fitted effect of over 55% in size
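Chicken DT40 Tdp1-/- cells stably complemented with human TDP1 were seeded at 400 cells/well in medium containing 20 nM camptothecin, exposed to pin-transferred compounds, and grown at 37 °C for at least 48 hr. Viability was read as ATP luminescence.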
IL-1B inflam inh: blocks inflammasome-driven IL-1 beta release. THP-1 LPS/ATP IL-1B secretion, AlphaLISA, 16 h; hits give low values. activity change, % at 57.5 µM. 360,000 compounds, 4.7% hits; in the data active = activity change below about -50%; inconclusive = mostly about -30% to -49%
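THP-1 cells pretreated 1 hr with compounds (up to 57.5 uM final), then stimulated with LPS (250 ng/mL final) plus ATP (1.25 mM final); secreted IL-1B measured by AlphaLISA after 16 hr, decreased signal indicating inhibition.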
RORgamma inh: inhibitors of mouse ROR gamma transcriptional activity | P51450 | Drosophila S2 Gal4-RORgamma UAS-luciferase reporter, 20 h | Potency, µM (series often up to 53.6 µM), hits mostly inhibitors | 310,000 compounds, 5.4% hits; also: nearly all actives have a fitted effect of over 60% in size
Target sequence (P51450 whole entry, looked up, the tested form may be a part): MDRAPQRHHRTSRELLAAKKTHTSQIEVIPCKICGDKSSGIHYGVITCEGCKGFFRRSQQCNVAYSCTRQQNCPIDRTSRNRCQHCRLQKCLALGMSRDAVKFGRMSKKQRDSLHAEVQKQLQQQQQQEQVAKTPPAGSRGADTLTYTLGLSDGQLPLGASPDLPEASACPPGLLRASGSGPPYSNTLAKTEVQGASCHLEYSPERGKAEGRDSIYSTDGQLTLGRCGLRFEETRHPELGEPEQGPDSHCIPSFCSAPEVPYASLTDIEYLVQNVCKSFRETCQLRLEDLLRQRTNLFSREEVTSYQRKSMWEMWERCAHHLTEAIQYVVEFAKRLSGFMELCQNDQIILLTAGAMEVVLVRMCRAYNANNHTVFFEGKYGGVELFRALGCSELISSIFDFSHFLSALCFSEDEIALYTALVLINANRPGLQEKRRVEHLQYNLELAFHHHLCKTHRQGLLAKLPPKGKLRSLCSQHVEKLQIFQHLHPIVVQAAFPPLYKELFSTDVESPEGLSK
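Luminescence from a UAS-regulated Photinus luciferase reporter in stably transfected Drosophila Schneider cells is measured; decreased signal marks ROR gamma inhibition. Fusion expression is induced by 700 uM copper sulfate for 20 hr.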
Hits are given with their value; 0 = inactive; ? = inconclusive; - = not tested or not shown; [ ] = another dose, or the depositor's remark. Most compounds without a hit are left out; they make up all but 18% or so of the library. Unless noted, calls follow the shape of the dose curve; as a rule, active = well fitted curve in the direction sought with a large enough effect; inconclusive = small, poorly fitted or top-dose-only effect, or another doubt; inactive = no such curve, though single readings can be large; an effect the other way counts as inactive or inconclusive.

SMILES	TDP1 cell noCPT	Gal4-VP16 FLuc	LDHA block	TDP1 cell CPT	IL-1B inflam inh	RORgamma inh
CCOC(=O)C1=C(COC(=O)CCOc2ccccc2)NC(=O)NC1C (stereo not given)	23.1µM	-	0	23.1µM	0	-
Cc1c(Cl)cccc1N/C(=N/S(=O)(=O)c1cccs1)c1ccccc1	?	0	0	0	0	0
COc1cccc(-c2cc(C(F)(F)F)nc(-n3cc(Cl)cn3)n2)c1	16µM	0	0	?	-	0
COc1ccc2c(c1OC)c(=O)n1c3ccc(OC(C)C(=O)NCCCN4CCOCC4)cc3c3ccnc2c31 (stereo not given)	6.51µM	0	0	13µM	?	0
Brc1cccc(/C=N/Nc2nn[nH]n2)c1	0	?	0	0	0	0
CN1C(=O)N(C)c2cccc3cccc1c23	0	0	0	0	0	0
C#CCN(C[C@@H]1[C@@H](OC(=O)NCc2ccco2)[C@@H](OC(=O)NCc2ccco2)CN(C(=O)OC(C)C)N1C(=O)OC(C)C)S(=O)(=O)c1ccc(C)cc1	9.2µM	-	0	14.6µM	-98.3	-
CCCCn1c(N)c(N(CC)C(=O)c2cc(CCC)c(C)s2)c(=O)[nH]c1=O	-	-	0	-	-	-
Cc1nc(-c2ccc(S(=O)(=O)N(C)Cc3ccccc3)cc2)co1	21µM	-	0	26µM	-	-
COc1ccccc1OCC#CCN1CCC(Cc2ccccc2)CC1	-	-	0	-	-	-
O=C(Nc1cc(Cl)cc(Cl)c1)c1cc(S(=O)(=O)NC2CCCC2)ccc1F	21µM	-	0	?	-	-
C=CCC[C@H](Cc1ccc(F)cc1)C(=O)OC[C@H]1CCCN1C(=O)[C@@H](CC=C)CC(=O)NCCO	?	-	0	?	0	-
O=C(COc1ccc(Cl)cc1)NNC(=S)NCc1ccccc1	?	5.6µM	0	?	0	1.1µM
Cc1ccc2c(Cl)cc(Cl)c(OCC(=O)NC(N)=O)c2n1	-	-	0	-	-	-
CCCCCCCCN1C(=O)[C@H](CC(=O)N2CCSCC2)C[C@@]2(C(=O)OC)CC(C)(C)CC=C12	16µM	-	0	?	0	-
COc1ccc(NC(=O)c2cc([N+](=O)[O-])ccc2N2CCCCC2)cc1	20.6µM	0	0	20.6µM	0	0
O=S(=O)(Cc1coc(-c2ccc(Cl)cc2)n1)CC1CCCO1 (stereo not given)	-	-	0	-	-	-
O[C@@H]1C[C@H](c2ccccc2)N(CC2CCCCC2)C[C@H]1n1cc(C2CC2)nn1	?	-	0	0	0	-
O=C(Nc1ccc2nc[nH]c(=O)c2c1)c1ccc(Br)cc1Cl	-	-	0	-	-	-
CCOC(=O)N1CCC(N(CCOC)C(=O)Nc2ccc(Cl)cc2)CC1	14.6µM	0	0	?	0	0
N#Cc1nc(-c2cccc3ccccc23)oc1NCc1ccc2c(c1)OCO2	-	-	0	-	-	-
COc1c(Cl)ccc(Cl)c1C(=O)NC(=S)N1CCOCC1	?	11µM	0	0	0	3.5µM
CCOC(=O)c1nc2ccccc2nc1NCC(C)c1ccccc1 (stereo not given)	-	-	0	-	-	-
CCc1ccc2oc(C(=O)Nc3ccccc3C)cc(=O)c2c1	-	-	0	-	-	-
Cc1ccc(-c2cc(C(=O)Oc3ccc(Br)cc3)no2)cc1	-	-	0	-	-	-
SMILES	TDP1 cell noCPT	Gal4-VP16 FLuc	LDHA block	TDP1 cell CPT	IL-1B inflam inh	RORgamma inh
COCCn1c(=O)[nH]c2cc(C(=O)N3CCN(Cc4ccc5c(c4)OCO5)CC3)ccc2c1=O	0	-	0	0	0	-
CCOc1ccc(OCCC(=O)OCC(=O)Nc2cc(OCC)c(N3CCOCC3)cc2OCC)cc1	26µM	-	0	18µM	0	-
COc1ccc(-c2cc(C(F)(F)F)nc(-n3nc(C(F)(F)F)cc3C)n2)cc1	13µM	-	0	15µM	-	-
COc1ccc2c(COC(=O)c3cccc4ccccc34)cc(=O)oc2c1	-	-	0	-	-	-
CCn1cc2nc(SCc3cccc(Cl)c3)n(Cc3ccc(C)cc3)c(=O)c2n1	23.1µM	-	0	20.6µM	-	-
CCOC(=O)c1cccc(NC(=O)c2ccc3snnc3c2)c1	18µM	-	0	?	-	-
CCCCN1Cc2cc(C(=O)c3cc(F)ccc3O)cnc2NC1=O	?	0	0	?	-57.5	0[10 µM]
Fc1ccc(CNC(=S)N2CCc3ccccc32)cc1	-	-	0	-	-	-
Cc1nn2c(COc3ccc(NC(=O)c4ccccc4Cl)cc3)nnc2c2ccccc12	23µM	0	0	18µM	?	0
COC(=O)c1ccc(COC(=O)c2cc3ccccc3s2)o1	-	-	0	-	-	-
c1ccc(NCC2CCOC2)cc1 (stereo not given)	-	-	0	-	-	-
C/C(O)=C(\C#N)c1nc2ccccc2[nH]1	?	14.1µM	0	0	0	?
CCCCCCOc1ccc(/C=C/C(=O)c2ccc(OC)c(CSCC(=O)O)c2)cc1	-	-	0	-	-	-
CCN1C/C(=C/c2cccc([N+](=O)[O-])c2)C(=O)/C(=C/c2cccc([N+](=O)[O-])c2)C1	0.73µM	3.5µM	0	0.58µM	-106	4µM
CCN(CC)S(=O)(=O)c1cccc(-c2nnc(SCC(=O)c3cc(C)n(C4CC4)c3C)o2)c1	16.4µM	0	0	?	0	0
Cc1nccn1CC(=O)N/N=C/c1c[nH]c2ccccc12	?	0	0	0	0	0
N=c1c2c(-c3ccccc3)c(-c3ccccc3)n(Cc3ccco3)c2ncn1CCCN1CCOCC1	3.7µM	?	0	?	-96	?
CCC(=O)NC(=S)Nc1cccc(-c2nc3ncccc3o2)c1	?	0	0	?	0	12.6µM
COc1ccc(/C=C/C(=O)NCC(F)(F)F)cc1	-	-	0	-	-	-
O=C(Nc1cccc(-c2cc3cc(F)ccc3[nH]2)c1)C1CC1	-	-	0	-	-	-
C#CCN(C[C@@H]1[C@@H](OC(=O)NC2CC2)[C@@H](OC(=O)NC2CC2)CN(C(=O)OC(C)C)N1C(=O)OC(C)C)S(=O)(=O)c1ccc(C)cc1	16.4µM	-	0	?	0	-
COc1cc(-c2n[nH]c(=S)n2C(C)c2ccccc2)cc(OC)c1OC (stereo not given)	0	13µM	0	?	0	?
O=C(CCc1nc(CSc2nc3ccccc3o2)no1)Nc1ccc2ccccc2c1	-	-	0	-	-	-
COc1ccc(C(=O)Nc2ccc3ccccc3c2)cc1	0	?	0	0	0	?
COc1ccc(-n2c(=O)c3c4c(sc3n(Cc3cc(C)ccc3C)c2=O)CN(C(C)=O)CC4)c(OC)c1	23µM	-	0	?	-	-
CN(Cc1ccccc1)C(=O)CCSc1nc(-c2ccc3c(c2)OCO3)cc(C(F)(F)F)n1	18.4µM	0	0	?	0	0

Compound activity: PubChem BioAssay, National Center for Advancing Translational Sciences (NCATS)
